Reference: ChEMBL document CHEMBL3433997, “St. Jude Leishmania screening dataset” (2016)

Legend:
Format in all cases: functional
[1] = target: Solute carrier family 2, facilitated glucose transporter member 1 (Homo sapiens) (UniProt P11166); test: ST_JUDE_LEISH: Cytotoxicity at 2uM final concentration against transgenic Leishmania Mexicana promastigotes LmGLUT1 that are glucose transport deficient and complemented with the human glucose transporter GLUT1. Activity is measured by DNA content using SYBR green in vitro
[2] = target: Hexose transporter 1 (Plasmodium falciparum) (UniProt O97467); test: ST_JUDE_LEISH: Cytotoxicity at 2uM final concentration against transgenic Leishmania Mexicana promastigotes LmPfHT that are glucose transport deficient and complemented with the Plasmodium falciparum hexose transporter. Activity is measured by DNA content using SYBR green in vitro
[3] = target: Glucose transporter (Leishmania mexicana) (UniProt O61059); test: ST_JUDE_LEISH: Cytotoxicity at 2uM final concentration against transgenic Leishmania Mexicana promastigotes LmGT2 that are glucose transport deficient and complemented with the L. Mexicana glucose transporter 2. Activity is measured by DNA content using SYBR green in vitro

Solute carrier family 2, facilitated glucose transporter member 1 (Homo sapiens), sequence (P11166 whole entry): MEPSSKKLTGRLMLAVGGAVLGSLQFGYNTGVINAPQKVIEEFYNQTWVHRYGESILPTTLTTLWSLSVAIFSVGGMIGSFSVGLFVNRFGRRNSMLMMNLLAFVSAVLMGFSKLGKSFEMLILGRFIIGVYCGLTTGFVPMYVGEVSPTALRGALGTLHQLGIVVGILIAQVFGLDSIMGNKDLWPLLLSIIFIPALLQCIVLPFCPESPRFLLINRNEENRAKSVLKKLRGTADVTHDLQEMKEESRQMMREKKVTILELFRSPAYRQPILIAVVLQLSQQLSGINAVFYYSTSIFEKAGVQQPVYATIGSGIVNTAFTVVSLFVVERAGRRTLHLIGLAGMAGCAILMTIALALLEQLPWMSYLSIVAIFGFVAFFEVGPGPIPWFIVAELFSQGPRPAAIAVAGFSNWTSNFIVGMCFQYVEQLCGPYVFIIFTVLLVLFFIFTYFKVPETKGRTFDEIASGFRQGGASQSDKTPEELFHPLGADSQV

| SMILES | inhibition [1] | inhibition [2] | inhibition [3] |
| --- | --- | --- | --- |
| CC(CN(C)C)C(=O)Nc1cccc(-c2ccc(-c3nc4ccccc4[nH]3)cc2)c1 (stereo not drawn) | 12.2% | 9.79% | 7.36% |
| Nc1nccc2ccc(-c3ccncc3)cc12 | 5.87% | 7.14% | 6.25% |
| CCNc1cc(C(=O)N[C@@H](Cc2ccco2)[C@H](O)CNC2CCCCC2)cc(N2CCCCS2(=O)=O)c1 | 1.99% | 2.4% | 2.15% |
| O=C(Nc1ccc(OC2CCN(Cc3ccc(F)cc3)CC2)c(Cl)c1)c1ccco1 | 1.06% | 1.1% | 3.28% |
| CCCCCCNC(=O)C1Cc2c([nH]c3cc(Cl)ccc23)C2(CCN(Cc3ccccc3)CC2)N1 (stereo not drawn) | 7.27% | 5.97% | 5.18% |
| CC(C)c1ccc(NC(S)=NN=Cc2ccccn2)cc1 | 63.9% | 88.5% | 86.1% |
| Fc1ccccc1COc1ccc(Nc2ncnc3ccc(I)cc23)cc1Cl | 18.2% | 9.09% | 4.67% |
| Cc1cc(O)c2c3c1C(=O)C=C1C3c3c(c(O)cc(O)c3C(=O)C1(C)C)C2=O (stereo not drawn) | -4.69% | -5.26% | -3.43% |
| Nc1ccc(-c2nc3cc(C4=N[C@H]5CCCC[C@H]5N4)ccc3o2)cc1[N+](=O)[O-] | 3.44% | 1.57% | -0.09% |
| Cc1ccc(CN2CCN(CC(O)COc3ccc4c(c3)CCC4)CC2)cc1 (stereo not drawn) | -0.73% | 0.88% | -0.29% |
| CC1CN(S(=O)(=O)c2ccc(NC(=O)c3cc(-c4ccccc4O)n[nH]3)cc2)CC(C)O1 (stereo not drawn) | 4.88% | 5.64% | 4.67% |
| Nc1nc(N)c2c(Oc3ccc(Cl)c(Cl)c3)cccc2n1 | 0.48% | -0.05% | -3.94% |
| CNC(=O)c1ccc2nc(-c3ccc(-c4ccccc4)cc3)n(CC3CCN(CC4CCCC4)CC3)c2c1 | 1.8% | 0.69% | 1.13% |
| Cc1cccc2nc(-c3cccc(-c4cccc(NC(=O)c5cncn5C)c4)c3)[nH]c12 | -0.07% | 3.4% | 4.6% |
| O=C(Cc1cccs1)NC(CCCN1CCC(Oc2cccc(Cl)c2)CC1)c1ccc(Cl)c(Cl)c1 (stereo not drawn) | 1.97% | -1.59% | -1.89% |
| N#Cc1ccc(CNCCCCCCCNCc2ccc(-c3ccccc3)cc2)cc1 | 4.19% | 5.01% | 5.28% |
| CCCC(CNCc1cccc(I)c1)CNc1cc(=O)c2ccccc2[nH]1 (stereo not drawn) | 1.04% | 2.83% | 2.67% |
| O=C(/C=C/c1ccc(C(F)(F)F)cc1)NCCCCCN1CCCN(C(=O)Nc2ccc(F)c(Cl)c2)CC1 | 1.19% | 1.85% | 0.39% |

| SMILES | inhibition [1] | inhibition [2] | inhibition [3] |
| --- | --- | --- | --- |
| Cc1ccc(NC(=O)c2ccc(CN3CCCN(Cc4cccc(O)c4)CC3)cc2)cc1C | 0.9% | 0.45% | 4.65% |
| O=C(CC1SC(N2N=C(c3cccs3)CC2c2ccccc2)=NC1=O)Nc1ccc(Cl)cc1 (stereo not drawn) | 1.98% | 2.91% | -0.33% |
| O=[N+]([O-])c1ccc(Nc2nc(N/N=C/c3cccc(O)c3)nc(N3CCCC3)n2)cc1 | 3.46% | 3.1% | 1.31% |
| CCCC(C(CC1CCC(C)CC1)C(=O)NC(CCCNc1ncccn1)C(=O)Nc1nccs1)N(O)C=O (stereo not drawn) | 3.88% | 3.89% | 5.63% |
| CCCc1ccc(C(=O)N2C(c3nccs3)C(C(N)=O)CC2(CC(C)C)C(=O)O)cc1 (stereo not drawn) | 1.38% | 2.07% | 0.37% |
| CC(C)CNC(=O)c1ccnc(-c2ccc(CNCCCc3ccccc3)cc2)c1 | 2.32% | 3.19% | 2.74% |
| CCOc1ccc(C2CCN(CCCCNC(=O)c3ccc(NC(=O)c4ccc(Cl)cc4)cc3)CC2)c(Cl)c1 | 1.99% | 4.55% | 1.92% |
| COc1ccc2c(c1)CC(C)(C)NC2CCCCCCCCC1NC(C)(C)Cc2cc(OC)ccc21 (stereo not drawn) | 2.26% | 2.26% | 0.77% |
| Cc1cccc2nc(-c3ccc(-c4ccc(CNCc5cnn(-c6ccccc6)n5)cc4)cc3)[nH]c12 | 1.08% | 1.39% | 1.19% |
| CN1CCCc2ccc(NC(=O)Nc3ccc(-c4ccccc4)cc3)cc2C1 | -3.44% | 0.82% | -0.14% |
| COc1ccc(-c2ccc(NC(=O)c3ccc(Cl)cc3)cc2)cc1CN1CCC(O)CC1 | 3.31% | 2.62% | 2.54% |
| CC(=O)Oc1cc(C)ccc1C1CCN(CCCCNC(=O)c2ccc(-c3ccc(C(F)(F)F)cc3)cc2)CC1 | 1.9% | 2.04% | 1.11% |
| Fc1ccc2[nH]c(-c3cccc(-c4cccc(CNCc5ccccc5)c4)c3)nc2c1 | 0.07% | -0.96% | -0.93% |
| O=C(/C=C/c1c(Cl)cccc1Cl)NC1CCC(CN2CCC(c3c[nH]c4ccncc34)CC2)CC1 (stereo not drawn) | 5.27% | 5.98% | 4.84% |
| CC(C)N(Cc1cnc(N)c(C#N)n1)c1ccc(Cl)c(Cl)c1 | 3.62% | 2.68% | 2.67% |
| CC(=O)c1c(Cc2ccccc2Cl)c[nH]c1C | 4.46% | 3.16% | -1.32% |
| Cn1ccnc1CNC(=O)c1ccc(-c2cccc(-c3nc4cc(C(F)(F)F)ccc4[nH]3)c2)cc1 | 1.73% | 0.7% | 0.2% |
| Cc1nc2c(s1)c(=O)cc(CCc1cccc(F)c1F)n2CC(=O)N(Cc1ccc(-c2ccc(C(F)(F)F)cc2)cc1)C1CCN(C(C)C)CC1 | 1.07% | 0.83% | 1.78% |
